An excerpt weighted towards active compounds, which were near 5.5% of everything screened.
Coupling enz – counter-screen for Giardia aldolase inhibitors: coupling enzyme system; coupling enzyme system counterscreen, AmpLite Red fluorescence; activity change, negative = inhibition, % at 58.2 µM, hits read low; 290,000 tested, 0.67% active; in the data active = activity change below about -30%
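Activity here indicates interference with the coupling reaction, not aldolase inhibition. Compounds at 57.5 uM final met coupling enzymes for 10 min at RT; substrate and AmpLite Red detection followed, with a 525/598 nm fluorescence read after 20 min.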
ELG1 repair inh – ELG1-dependent DNA repair inhibition; HEK293T ELG1-luciferase reporter, luminescence, 16 h; DNA damage induced by 5-fluorouridine; Potency, µM (top dose mostly 46.1 µM), most hits filed as inhibitors; 330,000 tested, 2.3% active; AID 504467; also: nearly all actives have a fitted effect of over 55% in size
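5-Fluorouridine DNA damage + compound/DMSO, 2,000 cells/well, 16 h, 37 °C/5% CO2. ONE-Glo, 30 min RT, luminescence. Readout = decrease in reporter signal.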
Giardia killer – kills Giardia lamblia. Giardia lamblia trophozoite viability. AID 540267. activity change, % at 7.66 µM, hits read low. 340,000 tested, 0.15% active; in the data active = activity change below about -80%; inconclusive = between about -30% and that limit;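 also: parasites exposed to compound for two days anaerobically before the ATP read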
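Luminescence from cellular ATP indicates surviving trophozoites (100 cells/well) following 48 hrs anaerobic compound treatment at 37 deg C; signal develops 15-30 min at room temperature.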
Sfp PPTase inh – Sfp phosphopantetheinyl transferase inhibition | 310,000 tested, 3.5% active | Potency, µM, hits mostly inhibitors | Biochemical Sfp PPTase activity, qHTS | AID 1490 | Q9F4F7;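 also: the enzyme is Sfp with the accession as filed and its product quenches rhodamine fluorescence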
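Sfp 15 nM + cpd, 15 min RT; start w/ rhodamine-CoA 5 uM, BHQ-2-YbbR 12.5 uM (final); 50 mM Hepes pH 7.6, 10 mM MgCl2, 0.01% NP-40, 0.01% BSA; read 525/598 nm at 0 and 30 min.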
Large screens that a line does not name were inactive; ! = not confirmed by another sample. Unless noted, calls follow the shape of the dose curve; as a rule, active = well fitted curve in the direction sought with a large enough effect; inconclusive = small, poorly fitted or top-dose-only effect, or another doubt; inactive = no such curve, though single readings can be large; an effect the other way counts as inactive or inconclusive.

NS(=O)(=O)c1ccc(CCNC(=O)CNCCc2ccc(C(F)(F)F)cc2)cc1	ELG1 repair inh 20.6µM
C=CCOn1c(=O)c(-c2ccc(F)cc2)[n+]([O-])c2ccccc21	none
CCc1ccc(C(=O)NNC(=O)CN2C(=O)NC(CC)(c3ccccc3)C2=O)cc1 (stereo not given)	none (no result: Coupling enz, Sfp PPTase inh)
CN1C[C@@H]2[C@@H]3C(=O)N(C)C(=O)[C@@H]3[C@](C)(C1=O)N2C(=O)c1ccc(Cl)c(Cl)c1	none (no result: Coupling enz, ELG1 repair inh, Sfp PPTase inh)
Cc1nc(N/N=C/c2ccc(Br)cc2)cc(N2CCOCC2)n1	ELG1 repair inh 15µM
Cc1cccc(NC(=O)N2CCC(C(=O)c3ccc(F)cc3)CC2)c1	none
Cn1c(C(=O)Nc2ccccc2)cc2sccc21	ELG1 repair inh inconclusive
COc1ccc(-n2c(=S)[nH]c3cc(C(=O)Nc4ccccc4OC)ccc3c2=O)cc1	none (no result: Giardia killer)
Cn1c(=O)c2c(nc(NCc3cccnc3)n2Cc2ccc(Cl)cc2)n(C)c1=O	ELG1 repair inh 21µM
COc1nsnc1NS(=O)(=O)c1ccc(NC(=S)NC(=O)c2ccncc2)cc1	Sfp PPTase inh 79.4µM
Cc1ccc(CSCc2ccc(C(=O)O)o2)cc1	ELG1 repair inh inconclusive
COc1ccccc1NC(=O)COC(=O)Cn1cnc2c1c(=O)n(C)c(=O)n2C	none (no result: Coupling enz, Sfp PPTase inh)
Oc1ccc(/C=N/Nc2cc(N3CCOCC3)nc(N3CCOCC3)n2)cc1	none (no result: Coupling enz, ELG1 repair inh, Sfp PPTase inh)
CCN(C(=O)COC(=O)c1cc(-c2cccs2)nc2ccccc12)C1CCS(=O)(=O)C1 (stereo not given)	none
CC(=O)Oc1ccc(N(C(C)=O)S(=O)(=O)c2ccc(C)cc2C)c2ccccc12	ELG1 repair inh inconclusive
COc1ccc(/C=C/C(=O)Nc2cccc(F)c2)cc1S(=O)(=O)N1CCOCC1	ELG1 repair inh 20.6µM
COc1ccc2[nH]cc(CCNc3ccnc(-c4c(C)noc4C)n3)c2c1	none (no result: ELG1 repair inh, Giardia killer)
COc1ccc(C(=O)CCN2CCN(c3ccccc3OC)CC2)cc1	Sfp PPTase inh 50µM
O=C(COC(=O)C1=Cc2ccccc2OC1)NCc1ccc(F)cc1	none (no result: Coupling enz, ELG1 repair inh, Sfp PPTase inh)
Cc1ccc(S(=O)(=O)N2CCN(c3ncnc4sccc34)CC2)cc1	ELG1 repair inh 9.2µM (no result: Coupling enz)
O=C1N/C(=C/c2ccc(N3CCOCC3)o2)C(=O)N1c1cccc(Cl)c1	ELG1 repair inh inconclusive, Sfp PPTase inh 8.91µM
O=C1c2ccc3c4c(ccc(c24)C(=O)N1c1cccc(O)c1)C(=O)N(c1cccc(O)c1)C3=O	ELG1 repair inh 6.51µM
c1cncc(-c2ccc3ncnc(NCc4cccs4)c3c2)c1	ELG1 repair inh inconclusive (no result: Coupling enz, Sfp PPTase inh)
COc1ccc2c(c1)c1nc3ccccc3nc1n2Cc1ccc(OC(C)C)c(OC)c1	ELG1 repair inh inconclusive, Sfp PPTase inh 14µM
COCCCN1C(=O)C(=O)/C(=C(/O)c2ccc(S(=O)(=O)N3CCOCC3)cc2)C1c1ccc(C(C)C)cc1 (stereo not given)	ELG1 repair inh inconclusive
Cc1cc(C(=O)O)ccc1N/C=C1\CCCC(C)C1=O (stereo not given)	ELG1 repair inh inconclusive
Cc1sc2ncn(CC(=O)N3CCN(c4ccccc4)CC3)c(=O)c2c1S(=O)(=O)N1CCOCC1	none
CCOC(=O)C1=C(Cc2ccc(OC)cc2)C(=O)c2ccccc2C1=O	Coupling enz -56, Sfp PPTase inh 10µM
O=C(Nc1nc2c(F)cc(F)cc2s1)c1ccc([N+](=O)[O-])o1	ELG1 repair inh inconclusive, Giardia killer -86.2
Cc1nn(-c2ccccn2)c2c1-c1nc(N)ncc1CC2	Coupling enz -47, ELG1 repair inh inconclusive
COC(=O)CCC(=O)OC1(C)C(=O)C=C2C=C(C3CC3)N(c3ccc(OC)cc3)C=C2C1=O (stereo not given)	Coupling enz -41 (no result: ELG1 repair inh, Giardia killer)
Cc1cc(/C=C2\C(=N)N3N=C(S(C)(=O)=O)SC3=NC2=O)c(C)n1Cc1ccccc1	Sfp PPTase inh 45µM
Cc1ccc2c(c1)nnn2C1CCN(S(=O)(=O)c2ccc3ccccc3c2)CC1	ELG1 repair inh inconclusive
CCN(CC)CCCn1c2c(c(SCC(=O)Nc3ccc4c(c3)OCCO4)nc1=O)CCC2	none (no result: Coupling enz, Sfp PPTase inh)
CS(=O)(=O)N(Cc1ccccc1Cl)c1ccc(C(=O)N2CCCC2)cc1	none
COc1ccc(CN(C)Cc2cc(=O)oc3cc(C)c(C(C)C)cc23)cc1OC	ELG1 repair inh 18.3µM, Sfp PPTase inh inconclusive
c1ccc(-c2ccccc2OCCOCCN2CCNCC2)cc1	Sfp PPTase inh 20µM
Cc1cccc(N2CCN(Cc3ccc([N+](=O)[O-])o3)CC2)c1C	Giardia killer -86
COc1cc(C(=O)NCC(c2ccc(F)cc2)N2CCOCC2)ccc1OCc1ccccc1Cl (stereo not given)	ELG1 repair inh inconclusive (no result: Coupling enz, Sfp PPTase inh)
COc1ccc(NC(=S)c2ccncc2)cc1	none
COCCOC(=O)C1=C(C)NC(=O)NC1c1cccc2ccccc12 (stereo not given)	none
COc1cc(C2NC(C(=O)O)Cc3c2[nH]c2ccccc32)cc(OC)c1OC (stereo not given)	Sfp PPTase inh 71µM!
O=C(CN1CC(=O)Oc2ccccc21)OCC(=O)c1cccc(Br)c1	Sfp PPTase inh 71µM
CCOC(=O)c1c(C)[nH]c(C)c1S(=O)(=O)N1CCCCC1	none
c1ccc(-c2ccccc2OCCOCCN2CCOCC2)cc1	Coupling enz -50.9, Sfp PPTase inh inconclusive
CC(C)Cn1c(N)c(C(=O)COC(=O)c2cc(C3CC3)nc3ccccc23)c(=O)n(C)c1=O	ELG1 repair inh 23.1µM
C[C@@H]1O[C@H]2C3=C(C(=O)[C@H]4O[C@@H]4[C@H]3O)[C@@H]1[C@@H]1[C@@H](C)OC=C3[C@H](O)[C@H]4O[C@@H]4/C(=N\OCc4ccccc4)[C@]312	none (no result: ELG1 repair inh, Giardia killer)
CCC(C)[C@H](NC(=O)[C@@H]1CSC2c3ccccc3C(=O)N21)C(=O)NCc1ccco1 (stereo not given in full)	Sfp PPTase inh inconclusive
Cc1ccccc1NC(=O)CC1C(=O)Nc2ccccc2N1CC(=O)N(C)C1CCS(=O)(=O)C1 (stereo not given)	ELG1 repair inh inconclusive (no result: Coupling enz, Sfp PPTase inh)
COc1ccc(NC(=S)NCCCc2ccccc2)cc1	none
COc1cc(NC(=O)COc2c(C)cc(C)cc2[N+](=O)[O-])c(OC)cc1Cl	ELG1 repair inh inconclusive, Sfp PPTase inh 50µM
O=C(O)CCCCCN1C(=O)/C(=C\c2ccc(-c3ccc(Cl)cc3)o2)SC1=S	Sfp PPTase inh 6.3µM
Cc1nn(C2CCS(=O)(=O)C2)c(C)c1CN(C)C(=O)c1ccc(Cl)cc1 (stereo not given)	none (no result: Coupling enz, Sfp PPTase inh)
COc1ccccc1NC(=S)NCc1ccco1	Sfp PPTase inh 56µM
Cc1ccccc1NC(=O)CC1SC(=O)N(c2ccccc2)C1=O (stereo not given)	ELG1 repair inh inconclusive, Sfp PPTase inh inconclusive
CC1CN(C(=O)c2ccccc2NS(=O)(=O)c2ccc(Cl)cc2)CC(C)O1 (stereo not given)	none (no result: Coupling enz, Sfp PPTase inh)
COc1ccccc1CN1CC(C(=O)NCCc2ccc(C)o2)CCC1=O (stereo not given)	Sfp PPTase inh inconclusive (no result: Coupling enz)
CCc1nnc(NC(=O)CCC(=O)N2CCN(Cc3ccc(OC)c(F)c3)CC2)s1	none
O=S(=O)(c1ccccc1)N1CCC(O)(CSc2ccccc2)CC1	ELG1 repair inh 8.2µM
C(=NN1CCCCCC1)c1ccc2c(c1)OCO2	none (no result: Coupling enz, ELG1 repair inh, Sfp PPTase inh)
O=C(c1cnn2c(C(F)(F)F)cc(-c3ccc4c(c3)OCO4)nc12)N1CCCCC1	none

From PubChem BioAssay
